From PubChem BioAssay (Tox21)
Results filed as inconclusive are left out. The source made the active and inactive calls. Unless noted, the call rests on the fitted dose curve; in most records, active means well fitted curve in the direction sought with a large enough effect in the repeat runs; inconclusive means weak or mixed curves; inactive means no such curve, though single readings can be large; an effect the other way counts as inactive or inconclusive.

Assays:
[1] = biological target: Aryl hydrocarbon receptor (Homo sapiens) (UniProt P35869); experiment: qHTS assay to identify small molecule that activate the aryl hydrocarbon receptor (AhR) signaling pathway (AID 743085); further: nearly all actives have a fitted effect of over 15% in size; further: potency means the concentration at half of the fitted maximal effect;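 on activation: HG2L7.5c1 human HepG2 liver cells with stably integrated DRE-driven firefly reporter; series mostly up to about 70 µM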
Aryl hydrocarbon receptor (Homo sapiens), sequence (P35869 whole entry, looked up): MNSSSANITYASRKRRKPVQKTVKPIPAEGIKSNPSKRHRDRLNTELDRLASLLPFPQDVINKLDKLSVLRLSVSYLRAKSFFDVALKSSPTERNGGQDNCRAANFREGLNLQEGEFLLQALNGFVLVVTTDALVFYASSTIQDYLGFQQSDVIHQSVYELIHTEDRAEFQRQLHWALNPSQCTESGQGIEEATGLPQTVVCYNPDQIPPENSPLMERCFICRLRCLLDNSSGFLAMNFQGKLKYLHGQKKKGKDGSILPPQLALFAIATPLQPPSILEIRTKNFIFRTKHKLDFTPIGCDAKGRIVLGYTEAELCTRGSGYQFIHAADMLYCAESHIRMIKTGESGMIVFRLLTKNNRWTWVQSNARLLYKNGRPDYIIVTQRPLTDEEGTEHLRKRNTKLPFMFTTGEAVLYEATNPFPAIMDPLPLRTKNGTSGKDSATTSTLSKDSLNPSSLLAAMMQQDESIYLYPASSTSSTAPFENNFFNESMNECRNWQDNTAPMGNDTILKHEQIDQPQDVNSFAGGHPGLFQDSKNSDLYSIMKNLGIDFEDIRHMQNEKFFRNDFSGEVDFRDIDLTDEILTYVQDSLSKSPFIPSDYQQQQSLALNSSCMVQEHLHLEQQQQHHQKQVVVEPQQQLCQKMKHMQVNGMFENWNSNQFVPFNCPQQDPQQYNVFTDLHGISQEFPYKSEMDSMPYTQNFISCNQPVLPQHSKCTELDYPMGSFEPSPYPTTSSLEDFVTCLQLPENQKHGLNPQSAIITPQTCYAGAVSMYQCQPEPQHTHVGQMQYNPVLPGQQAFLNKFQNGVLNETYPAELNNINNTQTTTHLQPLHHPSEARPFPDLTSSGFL
Outline: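 Stably transfected human liver carcinoma cells (HG2L7.5c1; 20 DRE-firefly luciferase) were incubated 5 h, dosed, and kept 24 h at 37C. Agonism was scored from increased luciferase luminescence.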

[2] = qHTS assay to identify small molecule that activate the aryl hydrocarbon receptor (AhR) signaling pathway - cell viability counter screen (AID 743086);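 further: HepG2 liver cells carrying the AhR DRE luciferase reporter; series mostly up to about 70 µM; nearly all actives have a fitted effect of over 45% in size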
Outline: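 HepG2-AhR-luc (HG2L7.5c1) cells, 4000/well, were preincubated 5 h at 37C, exposed to compound in qHTS format for 24 hr at 37C, then given CellTiter-Fluor for 30 min; viability was read as fluorescence in the reporter wells.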

[3] = qHTS assay to identify small molecule antagonists of the peroxisome proliferator-activated receptor gamma (PPARg) signaling pathway - cell viability counter screen (AID 743194); further: nearly all actives have a fitted effect of over 55% in size
Outline: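 PPARg-UAS-bla HEK293H cells were plated, rested 5 h at 37 C, then treated with compounds plus rosiglitazone (50 nM final) for 17 h at 37 C; viability was then read by CellTiter-Glo luminescence after 30 min at room temperature.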

[4] = qHTS assay for small molecule agonists of the antioxidant response element (ARE) signaling pathway - cell viability counter screen (AID 743203; calls by dose curve; further: nearly all actives have a fitted effect of over 55% in size; further: potency means the concentration at half of the fitted maximal effect)
Outline: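 ARE-bla HepG2 cells were plated, rested 5 h at 37C/5% CO2, then exposed to compounds in DMSO for 16 h. Viability was read as CellTiter-Glo luminescence after 30 min at room temperature, in the same wells as the ARE screen.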

[5] = qHTS assay for small molecule activators of the heat shock response signaling pathway - cell viability counter screen (AID 743209); further: nearly all actives have a fitted effect of over 50% in size
Outline: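 HSE-bla HeLa cells plated overnight, then exposed to Tox21 compounds (23 nL in DMSO) for 5 h at 37 C. After the bla reporter read, CellTiter-Glo was added in the same wells and luminescence read after 30 min at room temperature.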

[6] = qHTS assay for small molecule activators of the heat shock response signaling pathway (AID 743210; active means well fitted activation curve with a large enough effect in the signal ratio in the repeat runs, with a control signal flat, not every such curve was filed as active; the % refers to the signal ratio;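 further: HeLa cells with beta-lactamase reporter driven by heat shock elements; series mostly up to about 63 µM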)
Outline: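 Reporter gene assay: HeLa cells stably bearing an HSE-bla construct, compound treatment 5 h at 37 C, LiveBLAzer substrate 2.5 h at RT, fluorescence intensity.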

[7] = qHTS assay to identify small molecule agonists of the peroxisome proliferator-activated receptor delta (PPARd) signaling pathway - cell viability counter screen (AID 743211); further: nearly all actives have a fitted effect of over 55% in size; further: potency means the concentration at half of the fitted maximal effect
Outline: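 In the same wells used for beta-lactamase reporter measurement, cytotoxicity is scored by CellTiter-Glo. HEK293H PPARd-bla cells receive compound for 17 h at 37C following a 5 h settling period.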

[8] = biological target: Peroxisome proliferator-activated receptor delta (Homo sapiens) (UniProt Q03181); experiment: qHTS assay to identify small molecule agonists of the peroxisome proliferator-activated receptor delta (PPARd) signaling pathway (AID 743212; calls by dose curve)
Peroxisome proliferator-activated receptor delta (Homo sapiens), sequence (Q03181 whole entry, looked up): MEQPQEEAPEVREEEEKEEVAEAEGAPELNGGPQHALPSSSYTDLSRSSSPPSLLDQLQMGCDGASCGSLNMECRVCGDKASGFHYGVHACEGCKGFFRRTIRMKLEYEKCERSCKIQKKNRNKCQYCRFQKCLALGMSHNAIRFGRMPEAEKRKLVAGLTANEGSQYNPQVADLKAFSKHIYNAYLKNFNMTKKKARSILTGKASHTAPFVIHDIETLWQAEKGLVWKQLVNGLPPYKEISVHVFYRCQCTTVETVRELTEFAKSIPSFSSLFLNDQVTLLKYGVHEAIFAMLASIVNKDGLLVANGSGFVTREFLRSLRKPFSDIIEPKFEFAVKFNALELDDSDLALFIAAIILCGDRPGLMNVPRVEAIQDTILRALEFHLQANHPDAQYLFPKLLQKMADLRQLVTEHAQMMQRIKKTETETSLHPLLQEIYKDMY
Outline: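 A PPARd-bla HEK293H line with beta-lactamase under an Upstream Activator Sequence is treated with compounds at 37 C. Substrate loading for 2 h at room temperature precedes the fluorescence measurement.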

[9] = qHTS assay to identify small molecule antagonists of the peroxisome proliferator-activated receptor delta (PPARd) signaling pathway - cell viability counter screen (AID 743213); further: nearly all actives have a fitted effect of over 50% in size; further: potency means the concentration at half of the fitted maximal effect
Outline: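 Cytotoxicity counter screen: CellTiter-Glo luminescence read 30 min after addition, in the same wells as the reporter assay. There, PPARd UAS-bla HEK293H cells (3000/well) were treated 17 h at 37 C with compound and 300 nM L165041.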

[10] = biological target: Bile acid receptor (Homo sapiens) (UniProt Q96RI1); experiment: qHTS assay to identify small molecule antagonists of the farnesoid-X-receptor (FXR) signaling pathway (AID 743217; active means well fitted inhibition curve with a large enough effect in the signal ratio in the repeat runs, not every such curve was filed as active; the % refers to the signal ratio)
Bile acid receptor (Homo sapiens), sequence (Q96RI1 whole entry, looked up): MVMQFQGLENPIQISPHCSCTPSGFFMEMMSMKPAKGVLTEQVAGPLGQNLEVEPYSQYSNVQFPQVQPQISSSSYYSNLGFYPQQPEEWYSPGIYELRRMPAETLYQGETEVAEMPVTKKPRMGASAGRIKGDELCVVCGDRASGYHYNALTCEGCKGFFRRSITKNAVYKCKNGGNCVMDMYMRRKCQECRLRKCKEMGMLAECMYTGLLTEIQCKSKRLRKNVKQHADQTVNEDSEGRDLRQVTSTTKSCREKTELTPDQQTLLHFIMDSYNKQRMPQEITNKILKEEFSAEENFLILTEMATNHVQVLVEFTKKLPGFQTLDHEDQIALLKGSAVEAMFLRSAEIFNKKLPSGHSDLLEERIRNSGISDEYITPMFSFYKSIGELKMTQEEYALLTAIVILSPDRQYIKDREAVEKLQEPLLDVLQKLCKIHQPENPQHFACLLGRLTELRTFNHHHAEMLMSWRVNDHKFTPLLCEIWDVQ
Outline: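 FXR-UAS-bla HEK 293T cells (beta-lactamase reporter) given compound plus chenodeoxycholic acid (50 uM final), 16 h at 37C. LiveBLAzer B/G FRET substrate added for 2 h at room temperature; fluorescence read.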

[11] = qHTS assay to identify small molecule agonists of the farnesoid-X-receptor (FXR) signaling pathway - cell viability counter screen (AID 743218); further: nearly all actives have a fitted effect of over 45% in size; further: potency means the concentration at half of the fitted maximal effect
Outline: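 FXR-UAS-bla HEK 293T cells exposed to compounds for 16 h at 37C. Cytotoxicity read in the same wells by CellTiter-Glo luminescence after 30 min at room temperature, following the beta-lactamase FRET read.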

[12] = biological target: Bile acid receptor (Homo sapiens) (UniProt Q96RI1); experiment: qHTS assay to identify small molecule agonists of the farnesoid-X-receptor (FXR) signaling pathway (AID 743220; active means well fitted activation curve with a large enough effect in the signal ratio in the repeat runs, not every such curve was filed as active; the % refers to the signal ratio)
Outline: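 Beta-lactamase reporter under UAS control in GeneBLAzer FXR HEK 293T cells (5000/well) measured with LiveBLAzer FRET substrate after 2 h at room temperature. Compound exposure lasted 16 h at 37C.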

[13] = qHTS assay to identify small molecule antagonists of the farnesoid-X-receptor (FXR) signaling pathway - cell viability counter screen (AID 743221; active means well fitted cell-killing curve with a large enough effect in the repeat runs, not every such curve was filed as active; further: nearly all actives have a fitted effect of over 50% in size; further: potency means the concentration at half of the fitted maximal effect)
Outline: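 Here viability was scored by luminescence after CellTiter-Glo addition to wells already read for beta-lactamase. Prior treatment: compound plus CDCA (50 uM final), 16 h, 37 C, HEK 293T FXR-bla cells.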

[14] = biological target: Vitamin D3 receptor (Homo sapiens) (UniProt P11473); experiment: qHTS assay to identify small molecule agonists of the vitamin D receptor (VDR) signaling pathway (AID 743222; calls by dose curve)
Vitamin D3 receptor (Homo sapiens), sequence (P11473 whole entry, looked up): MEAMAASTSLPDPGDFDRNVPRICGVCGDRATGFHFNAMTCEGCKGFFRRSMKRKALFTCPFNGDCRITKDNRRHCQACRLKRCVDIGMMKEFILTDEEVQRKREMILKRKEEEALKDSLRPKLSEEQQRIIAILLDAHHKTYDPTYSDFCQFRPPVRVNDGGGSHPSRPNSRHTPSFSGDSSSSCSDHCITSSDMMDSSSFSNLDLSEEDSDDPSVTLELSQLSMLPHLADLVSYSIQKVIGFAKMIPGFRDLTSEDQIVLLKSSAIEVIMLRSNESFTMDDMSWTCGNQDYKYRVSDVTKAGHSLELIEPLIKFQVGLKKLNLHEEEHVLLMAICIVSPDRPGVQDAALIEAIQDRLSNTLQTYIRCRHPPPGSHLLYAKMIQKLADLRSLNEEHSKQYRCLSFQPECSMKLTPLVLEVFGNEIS
Outline: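 VDR-bla cells plated 4 h at 37 C, then exposed to compounds for 16 h at 37 C. Beta-lactamase reporter activity measured by fluorescence after 2 h room-temperature loading with LiveBLAzer B/G FRET substrate.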

[15] = qHTS assay to identify small molecule agonists of the vitamin D receptor (VDR) signaling pathway - cell viability counter screen (AID 743224); further: nearly all actives have a fitted effect of over 50% in size; further: potency means the concentration at half of the fitted maximal effect
Outline: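 VDR-bla cells, 4 h after plating, exposed to compounds for 16 h at 37C; viability then read in the same wells as CellTiter-Glo luminescence after 30 min at room temperature, following the bla FRET read.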

[16] = biological target: Peroxisome proliferator-activated receptor gamma (Homo sapiens) (UniProt P37231); experiment: qHTS assay to identify small molecule agonists of the peroxisome proliferator-activated receptor gamma (PPARg) signaling pathway (AID 743094; active means well fitted activation curve with a large enough effect in the signal ratio in the repeat runs, not every such curve was filed as active; the % refers to the signal ratio)
Peroxisome proliferator-activated receptor gamma (Homo sapiens), sequence (P37231 whole entry, looked up): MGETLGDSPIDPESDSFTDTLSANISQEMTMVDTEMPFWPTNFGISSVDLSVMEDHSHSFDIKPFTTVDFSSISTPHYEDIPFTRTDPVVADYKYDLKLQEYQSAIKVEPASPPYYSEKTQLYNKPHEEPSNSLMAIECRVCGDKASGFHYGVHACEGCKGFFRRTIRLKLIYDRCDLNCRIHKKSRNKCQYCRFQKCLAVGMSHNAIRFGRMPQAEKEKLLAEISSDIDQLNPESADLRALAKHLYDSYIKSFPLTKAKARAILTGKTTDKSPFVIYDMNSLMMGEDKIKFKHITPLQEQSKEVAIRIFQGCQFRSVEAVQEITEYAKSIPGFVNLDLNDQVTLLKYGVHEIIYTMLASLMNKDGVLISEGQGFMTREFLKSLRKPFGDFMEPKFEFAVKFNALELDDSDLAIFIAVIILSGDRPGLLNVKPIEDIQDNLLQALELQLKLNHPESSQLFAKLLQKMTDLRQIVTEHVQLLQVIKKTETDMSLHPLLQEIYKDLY
Outline: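 GeneBLAzer PPARg UAS-bla HEK293H cells were plated, rested 5 h, then exposed to compounds for 17 h at 37C. Beta-lactamase activity was read by LiveBLAzer B/G FRET substrate fluorescence after 1 h at room temperature.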

[17] = biological target: Vitamin D3 receptor (Homo sapiens) (UniProt P11473); experiment: qHTS assay to identify small molecule antagonists of the vitamin D receptor (VDR) signaling pathway (AID 743223; active means well fitted inhibition curve with a large enough effect in the signal ratio in the repeat runs, not every such curve was filed as active; the % refers to the signal ratio)
Outline: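 Inhibition of agonist-driven VDR signalling is scored in VDR-bla cells: 3 nM final 1alpha,25-dihydroxyvitamin D3 plus compound, 16 h at 37C, then beta-lactamase detection by FRET substrate fluorescence after 2 h.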

[18] = biological target: Peroxisome proliferator-activated receptor gamma (Homo sapiens) (UniProt P37231); experiment: qHTS assay to identify small molecule antagonists of the peroxisome proliferator-activated receptor gamma (PPARg) signaling pathway (AID 743191; calls by dose curve; further: nearly all actives have a fitted effect of over 30% in size; further: potency means the concentration at half of the fitted maximal effect)
Outline: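 GeneBLAzer PPARg UAS-bla HEK293H cells carrying a UAS-driven beta-lactamase reporter were plated at 3000 cells/well, preincubated 5 h at 37C, then given compound for 17 h at 37C; LiveBLAzer B/G FRET substrate was read after 1 h at room temperature.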

[19] = qHTS assay for small molecule agonists of the antioxidant response element (ARE) signaling pathway (AID 743202; active means well fitted activation curve with a large enough effect in the signal ratio in the repeat runs, not every such curve was filed as active; the % refers to the signal ratio; further: potency means the concentration at half of the fitted maximal effect)
Outline: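 Compounds delivered in DMSO to ARE-bla HepG2 cells (2,000 cells/well, pre-incubated 5 h) and left 16 h at 37 C. LiveBLAzer B/G FRET substrate then added for 2 h at RT before fluorescence reading.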

[20] = biological target: Peroxisome proliferator-activated receptor delta (Homo sapiens) (UniProt Q03181); experiment: qHTS assay to identify small molecule antagonists of the peroxisome proliferator-activated receptor delta (PPARd) signaling pathway (AID 743215; active means well fitted inhibition curve with a large enough effect in the signal ratio in the repeat runs, not every such curve was filed as active; the % refers to the signal ratio;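 further: cells stimulated with agonist L165041 at 300 nM final during compound exposure; series mostly up to about 62 µM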)
Outline: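 PPARd-bla HEK293H cells (UAS-bla reporter) preincubated 5 h, then given compound plus 300 nM final L165041 agonist for 17 h at 37 C. Beta-lactamase activity read by LiveBLAzer B/G FRET substrate fluorescence after 2 h at room temperature.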

Measured: Potency

CNC(=S)NC
active: [11] 17.4 µM | [13] 38.9 µM
not listed: [16] | [17] | [18] | [19] | [20]
inactive: all other assays above

CCC(=O)Oc1ccc(/C(CC)=C(\CC)c2ccc(OC(=O)CC)cc2)cc1
inactive: [1] | [2] | [16] | [8] | [13] | [17]
active: [7] 54.9 µM | [15] 54.9 µM

CC1=C(/C=C/C(C)=C\C=C\C(C)=C\C(=O)O)C(C)(C)CCC1
not listed: [8] | [10] | [12] | [16] | [19] | [20]
inactive: all other assays above

Cc1cc(O)c2c(O)c3c(O)cccc3cc2c1
inactive: [2] | [3] | [4] | [5] | [6] | [7] | [9] | [10] | [11] | [13]
active: [1] 2.66 µM | [19] 11.9 µM

CC1CC(=O)NN=C1c1ccc(NCC(C)(C)NCC(O)COc2cc(Cl)ccc2C#N)cc1 (stereo not drawn)
active: [1] 6.68 µM
not listed: [8] | [9] | [16] | [17] | [18] | [20]
inactive: all other assays above

CCCCC(=O)O[C@]1(C(=O)CO)CC[C@H]2[C@@H]3CCC4=CC(=O)CC[C@]4(C)[C@H]3[C@@H](O)C[C@@]21C
not listed: [14] | [16] | [17] | [18]
inactive: all other assays above

O=c1[nH]c2ccc(S(=O)CCN3CCC(Cc4ccc(F)cc4)CC3)cc2o1 (stereo not drawn)
inactive: [1] | [2] | [3] | [4] | [5] | [6] | [7] | [9] | [20] | [13] | [15]

NC(=O)N(O)[C@@H]1COc2cc(OCc3ccccc3)ccc21
not listed: [2] | [14] | [20]
inactive: all other assays above

Cc1ccc(/C=N/n2c(-c3ccccc3)csc2=S)cc1
active: [1] 10.6 µM | [18] 13.3 µM
not listed: [5] | [6] | [10] | [12] | [16] | [19] | [20]
inactive: all other assays above

C/C=C(\C)C(=O)OCCC(C)CCC=C(C)C (stereo not drawn)
not listed: [8] | [16] | [18] | [20]
inactive: all other assays above

CN1CCN(CCCN2c3ccccc3Sc3ccc(S(=O)(=O)N(C)C)cc32)CC1
active: [4] 26.6 µM | [7] 26.6 µM | [9] 26.6 µM | [11] 29.8 µM
inactive: [1] | [2] | [6]

CC1(C)O[C@@H]2C[C@H]3[C@@H]4CCC5=CC(=O)C=C[C@]5(C)[C@H]4[C@@H](O)C[C@]3(C)[C@]2(C(=O)CO)O1
not listed: [8] | [10] | [12] | [16] | [18] | [20]
inactive: all other assays above

CC#N
not listed: [6] | [14] | [16] | [17] | [18] | [20]
inactive: all other assays above

Cc1cc(OI)c(C(C)C)cc1-c1cc(C(C)C)c(OI)cc1C
not listed: [6] | [8] | [12] | [14] | [16] | [17] | [18] | [20]
inactive: all other assays above
